Measurements as given in PubChem BioAssay (NCATS).
Results filed as inconclusive are left out. Values without a mark were called inactive. Active and inactive are the calls of the source. Calls follow the shape of the dose curve; as a rule, active = well fitted cell-killing curve with a large enough effect; inconclusive = small, poorly fitted or top-dose-only effect, or effect the other way; inactive = no such curve, though single readings can be large or run the other way.

Columns and labels:
[1] = Quantitative High-Throughput drug screen in 47 multiple myeloma cell lines against the NCATS MIPE library collection: OCIMY5_PLB cell viability assay (AID 1918988); also: nearly all actives have a fitted effect of over 65% in size
Method in brief: (§1)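 ATP-based luminescence (CellTiter-Glo, 5 min RT incubation) quantified surviving cells following two days' treatment with MIPE 4.0 agents at 37 °C, 5% CO2.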

[2] = Quantitative High-Throughput drug screen in 47 multiple myeloma cell lines against the NCATS MIPE library collection: OPM1_PLB cell viability assay (AID 1918989); also: nearly all actives have a fitted effect of over 40% in size
Method in brief: as §1

[3] = Quantitative High-Throughput drug screen in 47 multiple myeloma cell lines against the NCATS MIPE library collection: SKMM1_PLB cell viability assay (AID 1919863); conditions: SKMM1 myeloma viability, CellTiter-Glo ATP, 48 h; viability: hits give low values; also: nearly all actives have a fitted effect of over 35% in size
Method in brief: as §1

[4] = Quantitative High-Throughput drug screen in 47 multiple myeloma cell lines against the NCATS MIPE library collection: U266_ATCC cell viability assay (AID 1919864); also: nearly all actives have a fitted effect of over 35% in size;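 as to viability (% of DMSO control): 0% = media-only wells without cells and 100% = DMSO-only wells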
Method in brief: as §1

[5] = Quantitative High-Throughput drug screen in 47 multiple myeloma cell lines against the NCATS MIPE library collection: XG6_PLB cell viability assay (AID 1919865); also: nearly all actives have a fitted effect of over 40% in size
Method in brief: as §1

[6] = Quantitative High-Throughput drug screen in 47 multiple myeloma cell lines against the NCATS MIPE library collection: XG1_PLB cell viability assay (AID 1919866); also: nearly all actives have a fitted effect of over 35% in size
Method in brief: as §1

[7] = Quantitative High-Throughput drug screen in 47 multiple myeloma cell lines against the NCATS MIPE library collection: UTMC2_PLB cell viability assay (AID 1919868); conditions: CellTiter-Glo ATP luminescence, 48 h; viability (% of DMSO control): at 45.8 µM (top of the series); also: nearly all actives have a fitted effect of over 55% in size
Method in brief: as §1

[8] = Quantitative High-Throughput drug screen in 47 multiple myeloma cell lines against the NCATS MIPE library collection: PE2_PLB cell viability assay (AID 1919869); also: nearly all actives have a fitted effect of over 35% in size
Method in brief: as §1

[9] = Quantitative High-Throughput drug screen in 47 multiple myeloma cell lines against the NCATS MIPE library collection: VP6_DJ cell viability assay (AID 1919867); also: nearly all actives have a fitted effect of over 40% in size
Method in brief: as §1

[10] = Quantitative High-Throughput drug screen in 47 multiple myeloma cell lines against the NCATS MIPE library collection: PCM6_Riken cell viability assay (AID 1919870); also: nearly all actives have a fitted effect of over 30% in size
Method in brief: as §1
Potency is read from the fitted curve at half-maximal effect.

Compound: CC(C)C[C@H](NC(=O)[C@@H](O)[C@H](N)Cc1ccccc1)C(=O)O
- Potency [1]: 26.4 µM (active)
- Potency [2]: 16.6 µM (active)
- Potency [3]: 26.4 µM (active)
- Potency [4]: 23.5 µM (active)
- Potency [5]: 20.9 µM (active)
- Potency [6]: 20.9 µM (active)
- Potency [7]: 23.5 µM (active)
- Potency [8]: 26.4 µM (active)

Compound: Nc1nc2c(ncn2COCCO)c(=O)[nH]1
- Potency [1]: inactive
- Potency [2]: inactive
- viability [3]: 125%
- Potency [4]: inactive
- Potency [5]: inactive
- Potency [6]: 18.7 µM (active)
- Potency [9]: inactive
- Potency [8]: inactive

Compound: CCOC(=O)C1=C[C@]2(CC)CCCN3CCc4c(n1c1ccccc41)[C@@H]32
- Potency [1]: 13.2 µM (active)
- Potency [2]: 8.33 µM (active)
- Potency [3]: 26.4 µM (active)
- Potency [4]: 16.6 µM (active)
- Potency [5]: 7.43 µM (active)
- Potency [6]: 6.62 µM (active)
- Potency [8]: 9.35 µM (active)
- Potency [10]: 8.33 µM (active)

Compound: CCC(C)(C)C(=O)O[C@H]1C[C@@H](C)C=C2C=C[C@H](C)[C@H](CC[C@@H]3C[C@@H](O)CC(=O)O3)[C@H]21
- Potency [1]: 18.7 µM (active)
- Potency [2]: 8.33 µM (active)
- Potency [3]: 18.7 µM (active)
- Potency [5]: 18.7 µM (active)
- Potency [6]: 9.35 µM (active)
- Potency [9]: 16.6 µM (active)
- Potency [7]: 14.8 µM (active)

Compound: COc1ccc(COc2cc3oc(=O)c4cc(C(C)O)ccc4c3cc2OC)cc1 (stereo not drawn)
- Potency [1]: 20.9 µM (active)
- Potency [2]: 18.7 µM (active)
- Potency [3]: 20.9 µM (active)
- Potency [4]: 13.2 µM (active)
- Potency [6]: 13.2 µM (active)
- Potency [8]: 14.8 µM (active)

Compound: Cc1ccc(NC(=O)c2cccc(C(C)(C)C#N)c2)cc1Nc1ccc2ncn(C)c(=O)c2c1
- Potency [1]: 16.6 µM (active)
- Potency [2]: 14.8 µM (active)
- Potency [3]: 1.66 µM (active)
- Potency [4]: 18.7 µM (active)
- Potency [5]: 5.26 µM (active)
- Potency [8]: 5.9 µM (active)

Compound: CN(C)C(=O)c1ccc(S(=O)(=O)c2ccc(NC(=O)[C@@](C)(O)C(F)(F)F)c(Cl)c2)cc1
- Potency [1]: 20.9 µM (active)
- Potency [2]: inactive
- viability [3]: 99.9%
- Potency [4]: inactive
- Potency [6]: 3.32 µM (active)

Compound: O=C1CCCC2=C1C(c1[nH]ncc1Cl)N=C(Nc1nc3ccccc3o1)N2 (stereo not drawn)
- Potency [1]: 23.5 µM (active)
- Potency [2]: 10.5 µM (active)
- Potency [3]: 10.5 µM (active)
- Potency [4]: 14.8 µM (active)
- Potency [5]: 23.5 µM (active)
- Potency [6]: 2.96 µM (active)
- Potency [9]: 0.0935 µM (active)
- Potency [8]: 0.526 µM (active)

Compound: CN1CCN(CCCN2c3ccccc3Sc3ccc(C(F)(F)F)cc32)CC1
- Potency [1]: inactive
- Potency [2]: 26.4 µM (active)
- viability [3]: 123%
- Potency [4]: 1.66 µM (active)
- Potency [5]: 1.05 µM (active)
- Potency [6]: 1.18 µM (active)
- Potency [9]: 2.09 µM (active)
- Potency [8]: 9.35 µM (active)
- Potency [10]: 1.48 µM (active)

Compound: CCCS(=O)(=O)Nc1ccc(F)c(C(=O)c2c[nH]c3ncc(Cl)cc23)c1F
- Potency [1]: 14.8 µM (active)
- Potency [2]: 18.7 µM (active)
- viability [3]: 122%
- Potency [4]: 11.8 µM (active)
- Potency [5]: 10.5 µM (active)
- Potency [6]: 18.7 µM (active)
- Potency [9]: 14.8 µM (active)
- Potency [10]: 11.8 µM (active)

Compound: CC(=O)Oc1ccccc1C(=O)O
- Potency [1]: 5.26 µM (active)
- Potency [2]: inactive
- viability [3]: 129%
- Potency [4]: 7.43 µM (active)
- Potency [5]: 4.69 µM (active)
- Potency [6]: 5.26 µM (active)

Compound: CO[C@@H]1[C@H](N(C)C(=O)c2ccccc2)C[C@H]2O[C@]1(C)n1c3ccccc3c3c4c(c5c6ccccc6n2c5c31)C(=O)NC4
- Potency [1]: 1.48 µM (active)
- Potency [2]: 1.18 µM (active)
- Potency [3]: 8.33 µM (active)
- Potency [4]: 3.72 µM (active)
- Potency [5]: 0.372 µM (active)
- Potency [6]: 0.935 µM (active)
- Potency [9]: 0.418 µM (active)
- Potency [8]: 0.59 µM (active)

Compound: CS(=O)(=O)Oc1ccc2c(NC(N)=O)c(C(=O)c3ccc(Cl)cc3Cl)oc2c1
- Potency [1]: inactive
- Potency [2]: 20.9 µM (active)
- viability [3]: 128%
- Potency [4]: 11.8 µM (active)
- Potency [5]: 16.6 µM (active)
- Potency [6]: 20.9 µM (active)
- Potency [9]: 9.35 µM (active)
- Potency [8]: 23.5 µM (active)
- Potency [10]: 20.9 µM (active)

Compound: COc1cc2nccc(Oc3ccc(NC(=O)NC4CC4)c(Cl)c3)c2cc1C(N)=O
- Potency [1]: 3.32 µM (active)
- Potency [2]: 16.6 µM (active)
- Potency [3]: 13.2 µM (active)
- Potency [4]: 7.43 µM (active)
- Potency [5]: 3.32 µM (active)
- Potency [6]: 18.7 µM (active)
- Potency [7]: 2.64 µM (active)
- Potency [8]: 18.7 µM (active)
- Potency [10]: 16.6 µM (active)

Compound: CCC(C)n1ncn(-c2ccc(N3CCN(c4ccc(OC[C@H]5CO[C@](Cn6cncn6)(c6ccc(Cl)cc6Cl)O5)cc4)CC3)cc2)c1=O (stereo partly drawn)
- Potency [1]: 2.96 µM (active)
- Potency [2]: inactive
- Potency [3]: 14.8 µM (active)
- Potency [4]: inactive
- Potency [6]: inactive
- Potency [8]: inactive

Compound: Cc1ccc(-n2nc(C(C)(C)C)cc2NC(=O)Nc2ccc(OCCN3CCOCC3)c3ccccc23)cc1
- Potency [1]: 20.9 µM (active)
- Potency [2]: 26.4 µM (active)
- Potency [4]: 23.5 µM (active)
- Potency [5]: 3.32 µM (active)
- Potency [8]: 16.6 µM (active)
- Potency [10]: 23.5 µM (active)

Compound: COc1c(Cl)cc2c([nH]c3cnccc32)c1NC(=O)c1cccnc1C
- Potency [1]: 9.35 µM (active)
- Potency [2]: 2.96 µM (active)
- Potency [3]: 6.62 µM (active)
- Potency [5]: 0.166 µM (active)
- Potency [6]: 0.372 µM (active)
- Potency [8]: 3.32 µM (active)
